We go through 31 targets from the supplement of paper PMC12819154, “High-throughput peptide-centric local stability assay extends protein–ligand identification to membrane proteins, tissues and bacteria” (Nature Structural & Molecular Biology, 2025).

Compound in the test: Nc1ncnc2c1ncn2[C@@H]1O[C@H](COP(=O)(O)OP(=O)(O)OP(=O)(O)O)[C@@H](O)[C@H]1O [adenosine 5'-triphosphate]
Put plainly: log2 fold change of tryptic peptide abundance, ligand vs vehicle (limited proteolysis) (log2 ratio); higher = more trypsin-susceptible (destabilized). Particulars: ligand concentration: 5 mM; sample: E. coli desalted lysate; replicate design: treated before aliquoting. The protocol: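 HT-PELSA: desalted E. coli K-12 BW25113 lysate (with 12 mM MgCl2) incubated with 5 mM ATP (pH 7) or water for 30 min at 25 C, then a 4 min trypsin pulse at 22 C. Peptides were quantified by DIA-MS (4 replicates). Value is the peptide log2 fold change (treated/control); negative = stabilized. Scale: negative = ligand-stabilized region.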
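Note: lysate desalted by size exclusion to strip endogenous ATP, peptide intensities built from DIA-NN precursor signals, and peptides missing any value discarded before comparison.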

UniProt P46144, sequence (P46144 whole entry): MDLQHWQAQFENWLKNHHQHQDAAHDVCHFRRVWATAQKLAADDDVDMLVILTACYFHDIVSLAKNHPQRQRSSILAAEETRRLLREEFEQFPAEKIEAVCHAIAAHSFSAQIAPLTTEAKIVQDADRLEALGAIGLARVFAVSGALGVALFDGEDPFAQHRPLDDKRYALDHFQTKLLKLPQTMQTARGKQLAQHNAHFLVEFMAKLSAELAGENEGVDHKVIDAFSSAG
UniProt P42599, sequence (P42599 whole entry): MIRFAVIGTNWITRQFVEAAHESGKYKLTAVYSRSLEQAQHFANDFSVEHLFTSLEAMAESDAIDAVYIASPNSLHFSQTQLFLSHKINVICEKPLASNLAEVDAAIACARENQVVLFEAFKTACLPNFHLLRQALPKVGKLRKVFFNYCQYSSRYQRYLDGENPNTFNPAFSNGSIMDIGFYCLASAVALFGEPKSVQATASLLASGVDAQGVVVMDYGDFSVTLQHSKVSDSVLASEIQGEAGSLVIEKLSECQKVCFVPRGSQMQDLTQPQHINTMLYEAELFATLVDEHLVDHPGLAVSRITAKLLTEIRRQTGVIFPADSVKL
UniProt P00888, sequence (P00888 whole entry): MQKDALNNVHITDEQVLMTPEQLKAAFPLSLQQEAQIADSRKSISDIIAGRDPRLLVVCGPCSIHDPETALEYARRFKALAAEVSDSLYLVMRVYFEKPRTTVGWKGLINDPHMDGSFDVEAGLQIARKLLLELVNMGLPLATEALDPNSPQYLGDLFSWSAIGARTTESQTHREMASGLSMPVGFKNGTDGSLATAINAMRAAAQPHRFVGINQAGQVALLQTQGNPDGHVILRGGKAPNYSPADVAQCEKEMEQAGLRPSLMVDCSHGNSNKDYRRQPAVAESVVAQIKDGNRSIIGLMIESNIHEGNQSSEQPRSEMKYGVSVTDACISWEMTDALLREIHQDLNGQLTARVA
UniProt P10908, sequence (P10908 whole entry): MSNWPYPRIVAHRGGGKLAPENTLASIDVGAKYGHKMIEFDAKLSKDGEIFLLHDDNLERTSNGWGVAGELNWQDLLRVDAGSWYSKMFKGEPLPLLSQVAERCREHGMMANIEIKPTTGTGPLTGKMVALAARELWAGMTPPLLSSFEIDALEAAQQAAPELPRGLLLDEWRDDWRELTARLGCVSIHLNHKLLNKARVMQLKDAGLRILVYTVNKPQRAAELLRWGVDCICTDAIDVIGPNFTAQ
UniProt P37671, sequence (P37671 whole entry): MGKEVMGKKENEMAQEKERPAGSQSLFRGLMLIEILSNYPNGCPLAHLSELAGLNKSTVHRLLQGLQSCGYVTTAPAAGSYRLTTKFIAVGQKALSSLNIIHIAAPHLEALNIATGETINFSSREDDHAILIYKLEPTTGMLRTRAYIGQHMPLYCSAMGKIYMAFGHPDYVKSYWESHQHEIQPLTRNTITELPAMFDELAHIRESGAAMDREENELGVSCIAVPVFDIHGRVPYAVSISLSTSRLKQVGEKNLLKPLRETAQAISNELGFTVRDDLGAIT
UniProt P26365, sequence (P26365 whole entry): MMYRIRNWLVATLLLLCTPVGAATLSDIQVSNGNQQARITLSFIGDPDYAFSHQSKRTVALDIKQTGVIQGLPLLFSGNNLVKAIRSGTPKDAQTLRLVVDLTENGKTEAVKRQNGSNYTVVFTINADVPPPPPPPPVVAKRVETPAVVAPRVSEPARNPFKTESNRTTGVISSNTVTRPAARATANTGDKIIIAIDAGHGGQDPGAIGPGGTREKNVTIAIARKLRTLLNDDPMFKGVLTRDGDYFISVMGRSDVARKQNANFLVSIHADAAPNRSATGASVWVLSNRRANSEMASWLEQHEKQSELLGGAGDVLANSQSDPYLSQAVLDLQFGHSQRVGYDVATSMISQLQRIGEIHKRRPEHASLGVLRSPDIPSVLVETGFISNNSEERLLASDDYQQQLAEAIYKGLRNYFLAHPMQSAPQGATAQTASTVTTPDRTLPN
UniProt P32141, sequence (P32141 whole entry): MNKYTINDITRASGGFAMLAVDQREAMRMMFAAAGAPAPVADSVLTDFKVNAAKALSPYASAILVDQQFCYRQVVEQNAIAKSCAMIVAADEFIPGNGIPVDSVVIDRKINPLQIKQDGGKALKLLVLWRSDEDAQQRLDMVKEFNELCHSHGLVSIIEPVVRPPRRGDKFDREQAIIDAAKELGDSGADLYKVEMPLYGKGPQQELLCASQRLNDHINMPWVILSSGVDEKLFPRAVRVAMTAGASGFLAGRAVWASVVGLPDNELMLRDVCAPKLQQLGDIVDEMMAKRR
UniProt P05055, sequence (P05055 whole entry): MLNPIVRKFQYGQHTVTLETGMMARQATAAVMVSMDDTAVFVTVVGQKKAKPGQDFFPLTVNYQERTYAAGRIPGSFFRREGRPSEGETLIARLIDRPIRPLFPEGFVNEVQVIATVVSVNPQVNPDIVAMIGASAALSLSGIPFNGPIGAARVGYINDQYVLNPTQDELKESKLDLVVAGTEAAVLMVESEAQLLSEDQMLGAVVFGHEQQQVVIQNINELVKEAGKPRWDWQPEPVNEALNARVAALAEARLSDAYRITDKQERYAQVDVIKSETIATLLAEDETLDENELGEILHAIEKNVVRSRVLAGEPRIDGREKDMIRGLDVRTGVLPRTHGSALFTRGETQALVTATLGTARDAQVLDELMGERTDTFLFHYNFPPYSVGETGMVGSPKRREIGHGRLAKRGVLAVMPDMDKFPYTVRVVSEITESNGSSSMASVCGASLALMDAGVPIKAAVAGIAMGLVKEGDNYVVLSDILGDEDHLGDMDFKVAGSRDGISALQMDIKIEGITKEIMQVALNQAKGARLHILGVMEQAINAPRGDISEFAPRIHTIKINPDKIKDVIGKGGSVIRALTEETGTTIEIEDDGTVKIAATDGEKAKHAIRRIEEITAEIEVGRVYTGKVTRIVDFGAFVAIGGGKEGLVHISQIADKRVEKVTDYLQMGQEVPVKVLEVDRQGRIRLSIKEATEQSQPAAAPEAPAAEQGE
UniProt P0A7D4, sequence (P0A7D4 whole entry): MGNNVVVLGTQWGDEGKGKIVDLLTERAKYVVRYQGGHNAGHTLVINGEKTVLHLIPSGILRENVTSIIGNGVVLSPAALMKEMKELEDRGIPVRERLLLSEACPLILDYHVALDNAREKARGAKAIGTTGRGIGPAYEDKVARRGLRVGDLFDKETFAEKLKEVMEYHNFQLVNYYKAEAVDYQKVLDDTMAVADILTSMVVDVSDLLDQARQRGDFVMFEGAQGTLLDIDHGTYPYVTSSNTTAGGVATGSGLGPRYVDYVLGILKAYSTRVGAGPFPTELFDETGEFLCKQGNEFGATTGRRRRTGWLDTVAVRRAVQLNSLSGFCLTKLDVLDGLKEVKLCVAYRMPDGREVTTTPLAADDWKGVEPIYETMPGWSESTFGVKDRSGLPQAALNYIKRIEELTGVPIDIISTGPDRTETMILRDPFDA
UniProt P0AAG8, sequence (P0AAG8 whole entry): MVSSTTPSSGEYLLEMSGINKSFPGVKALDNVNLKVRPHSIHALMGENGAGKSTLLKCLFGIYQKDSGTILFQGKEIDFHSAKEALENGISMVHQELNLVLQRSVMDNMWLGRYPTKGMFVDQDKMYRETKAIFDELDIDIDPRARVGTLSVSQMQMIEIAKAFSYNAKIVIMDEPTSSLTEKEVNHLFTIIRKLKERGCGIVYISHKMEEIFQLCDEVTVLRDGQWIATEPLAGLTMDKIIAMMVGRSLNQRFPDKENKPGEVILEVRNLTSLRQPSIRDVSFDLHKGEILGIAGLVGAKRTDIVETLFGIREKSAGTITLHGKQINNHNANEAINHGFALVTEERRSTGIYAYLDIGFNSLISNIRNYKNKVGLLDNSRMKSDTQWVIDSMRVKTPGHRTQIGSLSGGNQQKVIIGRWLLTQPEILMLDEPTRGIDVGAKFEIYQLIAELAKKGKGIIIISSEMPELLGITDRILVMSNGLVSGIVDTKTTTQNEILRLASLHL
UniProt P24193, sequence (P24193 whole entry): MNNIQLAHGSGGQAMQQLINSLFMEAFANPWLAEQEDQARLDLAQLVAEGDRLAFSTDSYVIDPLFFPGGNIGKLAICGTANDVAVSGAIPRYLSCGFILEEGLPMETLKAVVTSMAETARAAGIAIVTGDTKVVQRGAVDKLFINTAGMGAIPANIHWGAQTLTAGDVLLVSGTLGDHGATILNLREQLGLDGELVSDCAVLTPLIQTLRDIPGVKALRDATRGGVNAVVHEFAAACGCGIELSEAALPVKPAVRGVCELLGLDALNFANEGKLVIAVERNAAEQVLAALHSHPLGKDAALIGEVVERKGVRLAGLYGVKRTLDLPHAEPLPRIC
UniProt P33343, sequence (P33343 whole entry): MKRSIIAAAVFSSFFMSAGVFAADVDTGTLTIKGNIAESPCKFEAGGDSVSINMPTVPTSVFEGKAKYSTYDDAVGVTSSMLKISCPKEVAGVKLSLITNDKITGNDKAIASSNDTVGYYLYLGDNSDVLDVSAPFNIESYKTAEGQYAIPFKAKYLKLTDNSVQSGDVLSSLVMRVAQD
UniProt P36547, sequence (P36547 whole entry): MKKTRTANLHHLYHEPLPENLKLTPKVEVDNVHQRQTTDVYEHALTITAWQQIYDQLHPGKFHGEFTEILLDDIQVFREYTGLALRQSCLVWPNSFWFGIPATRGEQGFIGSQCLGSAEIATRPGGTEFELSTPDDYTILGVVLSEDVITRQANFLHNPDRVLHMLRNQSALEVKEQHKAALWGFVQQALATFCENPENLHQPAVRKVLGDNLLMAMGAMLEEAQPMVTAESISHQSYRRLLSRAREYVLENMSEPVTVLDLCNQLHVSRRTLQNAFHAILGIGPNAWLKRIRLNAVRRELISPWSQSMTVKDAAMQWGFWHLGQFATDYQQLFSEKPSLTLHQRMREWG
UniProt P69789, sequence (P69789 whole entry): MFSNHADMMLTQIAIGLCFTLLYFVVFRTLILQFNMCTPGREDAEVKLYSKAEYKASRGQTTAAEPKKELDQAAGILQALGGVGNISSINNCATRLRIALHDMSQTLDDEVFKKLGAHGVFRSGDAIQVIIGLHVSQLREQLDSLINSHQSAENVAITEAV

With “UniProt P42599 (peptide sequence: LSECQKVCFVPR, peptide start residue: 252)”, the log2 fold change was -0.582.
As to “UniProt P0A7D4 (peptide sequence: EMKELEDR, peptide start residue: 83)”, the log2 fold change was -1.78.
Regarding “UniProt P0ACU0 (peptide sequence: LLTQDDTVNLSK, peptide start residue: 109)”, the log2 fold change was 0.555.
For the target “UniProt P37671 (peptide sequence: SYWESHQHEIQPLTR, peptide start residue: 174)”, the log2 fold change was -0.718.
As to “UniProt P37902 (peptide sequence: ALFKEPNDKALN, peptide start residue: 291)”, the log2 fold change was determined as 1.12.
“UniProt P24193 (peptide sequence: AVVTSMAETAR, peptide start residue: 111)”: the log2 fold change was -1.88.
For the target “UniProt P0A9U6 (peptide sequence: VSPAISTLQK, peptide start residue: 45)”, the log2 fold change turned out to be 0.654.
With “UniProt P06989 (peptide sequence: KSADPETSYTAK, peptide start residue: 126)”, the log2 fold change was -0.912.
“UniProt P69789 (peptide sequence: LYSKAEYK, peptide start residue: 48)”: the log2 fold change is -1.96.
Turning to “UniProt P36547 (peptide sequence: TANLHHLYHEPLPENLK, peptide start residue: 6)”, the log2 fold change was -0.813.
To “UniProt P00888 (peptide sequence: LLVVCGPCSIHDPETALEYARR, peptide start residue: 55)” belongs 0.547; to “UniProt P05804 (peptide sequence: DKNHPSVVMWSIANEPDTRPQGAR, peptide start residue: 399)”, -0.737.
Regarding “UniProt P37197 (peptide sequence: GDENALTAQQK, peptide start residue: 330)”, the log2 fold change is -0.521.
Regarding “UniProt P0A959 (peptide sequence: QGWMVLNGPKKHAK, peptide start residue: 249)”, the log2 fold change was 1.18.
For “UniProt P37595 (peptide sequence: AQMSLQQELR, peptide start residue: 18)”, the log2 fold change stood at 0.693.
With “UniProt P39452 (peptide sequence: IIDTYAEATR, peptide start residue: 646)”, the log2 fold change was -1.19.
Turning to “UniProt P46144 (peptide sequence: RVWATAQK, peptide start residue: 32)”, the log2 fold change was -1.44.
For the target “UniProt P33371 (peptide sequence: ICPELQNASR, peptide start residue: 49)”, the log2 fold change was determined as 0.883.
On to “UniProt P14375 (peptide sequence: LNVVAIEVPSLR, peptide start residue: 302)”, for which the log2 fold change is -1.45.
For the target “UniProt P0AAB8 (peptide sequence: EQCDLLVCGHHHSFINR, peptide start residue: 102)”, the log2 fold change is -0.697.
With “UniProt P32141 (peptide sequence: ASGGFAMLAVDQR, peptide start residue: 12)”, the log2 fold change was -0.432.
As for “UniProt P14377 (peptide sequence: LVALGHLAAGVAHEIR, peptide start residue: 242)”, the log2 fold change came to 1.01.
Consider “UniProt P18392 (peptide sequence: EHIFEPFVR, peptide start residue: 367)”, for which the log2 fold change was -1.71.
Then “UniProt P33343 (peptide sequence: LSLITNDKITGNDK, peptide start residue: 95)”, with -0.561; and “UniProt P0AAG8 (peptide sequence: TQIGSLSGGNQQK, peptide start residue: 402)”, with 0.32; and “UniProt P36995 (peptide sequence: VTFSIESGAK, peptide start residue: 51)”, with -0.289.
To “UniProt P39199 (peptide sequence: AWFCGHEFYVDER, peptide start residue: 97)” belongs 1.88.
“UniProt P26365 (peptide sequence: SATGASVWVLSNR, peptide start residue: 277)”: the log2 fold change is -0.606.
With “UniProt P10908 (peptide sequence: VDAGSWYSK, peptide start residue: 79)”, the log2 fold change is -0.858.
“UniProt P05055 (peptide sequence: GDISEFAPR, peptide start residue: 546)”: the log2 fold change is -0.643.
On to “UniProt P27126 (peptide sequence: IGMDNAWLGR, peptide start residue: 45)”, for which the log2 fold change is -0.467.
